Reference: PubChem BioAssay AID1259309 (ICCB-Longwood Screening Facility, Harvard Medical School, 2017)
Hit rate of the full screen: of about 330,000 compounds, about 1,800 (0.55%) were called active. The sample holds actives, similar compounds and a random draw of the others, so the mix is not that of the screen. No stated cut-off is given here; in the data, active means growth inhibition above about 68%; inactive means the rest.

Test: growth inhibition of ugtP-null S. aureus, primary screen, RN4220 ugtP deletion, OD600 (AID 1259309);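 further: plate controls were untreated wells for no effect and antibiotic for full effect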
Conditions: 16 h, stronger effect = higher value
In the case of `CC(=NNC(=O)c1nnn(-c2nonc2N)c1-c1cccs1)c1ccc(O)cc1`, the growth inhibition was -2.71% (inactive). For `CSCc1cc(N2CCOCC2)nc(SCc2ccc(Cl)cc2Cl)n1`, the growth inhibition was 93.1% (active). In the case of `Cn1cc(Cl)c(C(=O)NNC(=S)Nc2cccc(Cl)c2)n1`, the growth inhibition was -5.85% (inactive). For `CN1CCSC1=CC=C1C(=O)N(C)C(=S)N1C`, the growth inhibition was -5.24% (inactive). For `O=C(COC(=O)c1cc[n+]([O-])cc1)Nc1ccc(Cl)c(C(F)(F)F)c1`, the growth inhibition was -2.28% (inactive). For `COc1ccc(S(=O)(=O)Nc2cccc3c2OC(CN(C)Cc2ccc(Cl)c(Cl)c2)C(C)CN(C(C)CO)C3=O)cc1` (stereo not drawn), the growth inhibition was 11.2% (inactive). In the case of `Cc1ccccc1C(=O)ON=C(N)c1ccncc1`, the growth inhibition was 6.35% (inactive). For `O=S(=O)(NCc1ccccn1)c1ccc(Br)s1`, the growth inhibition was 5.99% (inactive). In the case of `Brc1ccccc1C1Nc2cccc3cccc(c23)N1`, the growth inhibition was -4.74% (inactive). In the case of `CCC1C/C(=C/c2cccs2)C(=O)/C(=C/c2cccs2)C1` (stereo not drawn), the growth inhibition was 94.7% (active). With `C/C(C=NNC(=O)c1nnn(-c2nonc2N)c1C(C)C)=C\c1ccccc1` the growth inhibition was -3.08% (inactive). In the case of `COc1ccc2c(c1)OC(O)(C(F)(F)C(F)F)CC2=O` (stereo not drawn), the growth inhibition was 99.4% (active). In the case of `O=C(CSc1nc2ccccc2c(=O)n1-c1ccccc1F)N1CCOCC1`, the growth inhibition was -0.774% (inactive). In the case of `COc1ccc(O)c(C=NNC(=O)CN2CCS(=O)(=O)CC2)c1`, the growth inhibition was -0.335% (inactive). With `O=C1/C(=C/c2cccs2)CCC1C1CCCC1` (stereo not drawn) the growth inhibition was 8.34% (inactive). In the case of `COC(=O)C1C[C@@]2(O)C(O)C(O)C(O)CC2N1Cc1cc(F)ccc1F` (stereo partly drawn), the growth inhibition was -1.93% (inactive). For `CC1CN(C(C)CO)C(=O)Cc2cc(NC(=O)CCC(F)(F)F)ccc2OC1CN(C)S(=O)(=O)c1ccc(Cl)cc1` (stereo not drawn), the growth inhibition was 4.94% (inactive). With `COc1ccc(C=NNC(=O)c2cccc3ccccc23)c(OC)c1OC` the growth inhibition was 7.75% (inactive). In the case of `O=C1/C(=C/c2cccs2)CCc2ccccc21`, the growth inhibition was 18.9% (inactive). For `CNC(=O)CCCCC(=O)NN=Cc1ccc(Cl)cc1Cl`, the growth inhibition was -1.21% (inactive). For `Cc1c(CN2CCC(CO)(CCOc3ccccc3)CC2)[nH]c2ccc(Cl)cc12`, the growth inhibition was 95.4% (active). In the case of `Cc1ccc(O)c(-c2cc(C(=O)Nc3c(C)n(C)n(-c4ccccc4)c3=O)[nH]n2)c1`, the growth inhibition was 2.72% (inactive). In the case of `CCOc1ccc(N2C(=O)CC(S/C(N)=N/N=Cc3cccs3)C2=O)cc1` (stereo not drawn), the growth inhibition was 4.39% (inactive). With `O=[N+]([O-])c1cccc(C=NNc2nc(NCc3ccccc3)nc(N3CCOCC3)n2)c1O` the growth inhibition was 1.29% (inactive). In the case of `CC(C)(C)OC(=O)NC(Cc1ccccc1)C(=O)NC(CO)C(O)C1CC1C(=O)NC1CC1` (stereo not drawn), the growth inhibition was -0.531% (inactive). For `O=S(=O)([N-]c1nc2ccccc2nc1-[n+]1ccc(Cc2ccccc2)cc1)c1ccc(Br)s1`, the growth inhibition was 95.2% (active). In the case of `Cc1ccc(OC(=O)c2ccccc2C(=O)OCC(F)(F)C(F)F)cc1`, the growth inhibition was 14.2% (inactive). In the case of `COc1ccc(Cl)cc1C(=O)NNC(=S)NC(=O)/C=C/c1ccco1`, the growth inhibition was -0.168% (inactive).
